High-throughput results from PubChem.
HPGD inh – qHTS Assay for Inhibitors of HPGD (15-Hydroxyprostaglandin Dehydrogenase); Potency, µM, for the others: at the highest dose activity change, negative = inhibition, actives largely listed as inhibitors; hit rate 4.3% among 150,000; purified HPGD, NADH fluorescence kinetic, PGE2 substrate; 15-hydroxyprostaglandin dehydrogenase [NAD(+)] (Homo sapiens), P15428; active = well fitted inhibition curve with a large enough effect, not every such curve was filed as active; inconclusive = small, poorly fitted or top-dose-only effect, or another doubt; inactive = no such curve, though single readings can be large or run the other way; note: % is set by controls: 0 for no effect and ±100 for the full control effect
Target sequence (P15428 whole entry, looked up): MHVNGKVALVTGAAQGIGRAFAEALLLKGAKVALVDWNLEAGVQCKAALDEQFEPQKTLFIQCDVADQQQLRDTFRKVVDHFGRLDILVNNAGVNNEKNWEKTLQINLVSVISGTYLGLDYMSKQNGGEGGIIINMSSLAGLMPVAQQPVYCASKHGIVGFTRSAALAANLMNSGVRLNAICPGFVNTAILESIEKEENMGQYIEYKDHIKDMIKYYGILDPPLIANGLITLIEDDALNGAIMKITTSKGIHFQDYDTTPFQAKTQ
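20 nM HPGD preincubated 15 min at room temperature with compound in 50 mM Tris-HCl pH 8, 0.01% Tween 20. Started with 1 mM NAD+ and 30 uM prostaglandin E2; NADH fluorescence (360/450 nm) read 5 times over 30-s intervals, last minus first.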
Lamin A splicing – qHTS Assay for Modulators of Lamin A Splicing; HeLa LMNA splicing GFP/RFP minigene ratio, 48 h; Potency, µM (series often up to 46.1 µM), for inactives: at the highest dose ratio change, negative = inhibition, usual class: inhibitors; hit rate 0.01% among 200,000; active = well fitted inhibition curve with a large enough effect in the signal ratio, with a control signal flat, not every such curve was filed as active; inconclusive = small, poorly fitted or top-dose-only effect, or effect the other way, or a change in a side signal; the % refers to the signal ratio; note: % is set by controls: 0 for no effect and ±100 for the full control effect
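S3 HeLa cells stably expressing lamin A-EGFP splicing minigene plus DsRed2, 600 cells/well, 48 h compound exposure at 37C. Laser-scanning cytometry; analysed as GFP (500-530 nm)/RFP (575-640 nm) total intensity ratio; 0.5% DMSO vehicle.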
HTT aggregate – qHTS Multiplex Assay to Identify Dual Action Probes in a Cell Model of Huntington: Aggregate Formation (GFP); hit rate 1.1% among 220,000; Potency, µM (top dose mostly 46.1 µM), without a hit: at the top dose activity change, negative = inhibition, most hits filed as inhibitors; PC12 HttQ103-GFP aggregates, Acumen cytometry, 40 h; AID 1688, 2009; note: % is set by controls: 0 for no effect and ±100 for the full control effect; nearly all actives have a fitted effect of over 60% in size
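Multiplexed with ATP-based cell death, this channel scores GFP aggregates in PC12 cells expressing inducible HTTex1-Q103-GFP. Induction used 100 nM tebufenozide; compounds were tested in concentration series.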
HTT ATP protect – qHTS Multiplex Assay to Identify Dual Action Probes in a Cell Model of Huntington: Cytoprotection (ATP); PC12 HTT-Q103 induced, cytoprotection, ATP luminescence, 40 h; Potency, µM (doses to about 56.4 µM), for inactives: cytoprotection (ATP increase), hits mostly activators; hit rate 0.14% among 230,000; AID 1471, 2008; note: % of control where 0% means no effect; nearly all actives have a fitted effect of over 45% in size
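Rat PC12, Q103 Htt exon1-GFP fusion, ecdysone promoter; tebufenozide inducer 100 nM final; compound titration; qHTS, 1500 cells/well; ATPlite luminescent read.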
ALDH1A1 block – qHTS Assay for Inhibitors of Aldehyde Dehydrogenase 1 (ALDH1A1); Aldehyde dehydrogenase 1A1 (Homo sapiens), P00352; Purified ALDH1A1, NADH fluorescence, propionaldehyde substrate; Potency, µM (titrated, usually from 75.3 µM), without a hit: at the top dose activity, negative = inhibition, actives largely listed as inhibitors; hit rate 7.3% among 220,000; active = well fitted inhibition curve with a large enough effect, not every such curve was filed as active; inconclusive = small, poorly fitted or top-dose-only effect, or another doubt; inactive = no such curve, though single readings can be large or run the other way;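 note: plate controls were no enzyme wells and a reference inhibitor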
Target sequence (P00352 whole entry, looked up): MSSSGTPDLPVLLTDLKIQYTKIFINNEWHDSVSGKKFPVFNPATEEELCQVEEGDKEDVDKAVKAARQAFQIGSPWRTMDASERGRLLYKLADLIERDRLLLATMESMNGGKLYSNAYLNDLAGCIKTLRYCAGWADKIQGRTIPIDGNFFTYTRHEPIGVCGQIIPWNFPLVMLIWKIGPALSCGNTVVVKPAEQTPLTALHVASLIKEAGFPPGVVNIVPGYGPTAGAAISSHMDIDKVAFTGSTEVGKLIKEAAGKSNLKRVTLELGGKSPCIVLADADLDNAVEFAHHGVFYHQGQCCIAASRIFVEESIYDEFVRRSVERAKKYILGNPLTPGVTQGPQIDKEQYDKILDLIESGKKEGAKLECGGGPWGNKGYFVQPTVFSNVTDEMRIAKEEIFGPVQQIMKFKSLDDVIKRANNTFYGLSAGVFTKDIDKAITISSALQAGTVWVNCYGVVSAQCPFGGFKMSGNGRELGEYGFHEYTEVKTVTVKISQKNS
The depositor's hits bear a star; i = inactive; ? = inconclusive; . = no result shown; [ ] = remark or other dose. A selection: hits, their analogues and other compounds. The true share with any hit is near 8.8%. Unless noted, calls come from the whole dose curve; as a rule, active = well fitted curve in the direction sought with a large enough effect; inconclusive = small, poorly fitted or top-dose-only effect, or another doubt; inactive = no such curve, though single readings can be large; an effect the other way counts as inactive or inconclusive. Potency is the fitted concentration of half-maximal effect.

SMILES	HPGD inh	Lamin A splicing	HTT aggregate	HTT ATP protect	ALDH1A1 block
O=C(CCl)N(C/C=C/c1ccccc1)c1ccc2c(c1)OCCO2	.	?	?	-43%	0.79µM*
COc1ccc(CN(CC2CCCO2)C(=O)c2cc3sccc3n2C)c(OC)c1 (stereo not given)	.	.	.	.	11µM*
Cc1ccc([N+](=O)[O-])cc1-c1ccc(/C=C(\C#N)c2[nH]nc(N)c2C#N)o1	2.2µM*	?	-11%	.	-7%
CC(C)CC1=NN2C(=N)/C(=C\c3coc4ccccc4c3=O)C(=O)N=C2S1	.	.	31%	-43%	11µM*
COc1ccccc1Nc1nc(-c2sc(NC(=O)c3ccc([N+](=O)[O-])cc3)nc2C)cs1	-17%	6%	-14%	-34%	16µM*
O=c1[nH]c(CSc2nnnn2-c2ccccc2)nc2ccccc12	.	-4%[46 µM]	-1%	-17%	0%
Cc1cccc(C(=O)NC(NC(=S)Nc2ccc(S(N)(=O)=O)cc2)C(Cl)(Cl)Cl)c1 (stereo not given)	?	?	4%	27%[10 µM]	-9%
O=C(COS(=O)c1ccccc1)Nc1cc(Cl)ccc1N1CCOCC1 (stereo not given)	.	.	11%[9.22 µM]	-15%	1.3µM*
CCn1c(=N)n(CC(=O)c2cccc([N+](=O)[O-])c2)c2ccccc21	-1%	2%	17%	13%[10 µM]	-6%
CC(=O)n1nc(-c2ccco2)nc1SCc1ccccc1	13µM*	-4%	1%	-2%[10 µM]	-15%
CN(C)CCCNC(=O)C(=O)NCC(c1ccc2c(c1)OCO2)N1CCOCC1 (stereo not given)	.	5%[46 µM]	.	.	.
COc1cccc(/C=C/C(=O)Nc2ccc3nc4n(c(=O)c3c2)CCCC4)c1OC	.	.	?	-97%[10 µM]	?
COc1ccc(Cl)cc1CSc1n[nH]c(C)n1	16µM*	12%	-10%	-11%	-5%
Cc1ccccc1NC(=O)Cn1nnc2sc3c(c2c1=O)CC(C)(C)OC3	.	.	4%[9.22 µM]	0%[10 µM]	.
COc1ccc2[nH]c(C)c(CCN(Cc3cccs3)C(=S)Nc3ccccc3)c2c1	-7%	?	?	1%[10 µM]	?
Cc1cc(C)c2c(N)c(C(=O)c3ccccc3Cl)sc2n1	.	.	1%[9.22 µM]	7%[10 µM]	?
O=C(c1ccco1)N1CCC2(CCN(Cc3ccncc3)CC2)CC1	-8%	.	.	19%	?
CCc1sc(Nc2cccc(C)c2C)nc1-c1cc2cccc(OC)c2oc1=O	.	16%[46 µM]	.	.	.
CC(=O)Nc1ccc(-c2cn3ccsc3n2)cc1	-8%	-6%	0%	-83%	1%
CCOc1cc(C(=O)N2CCc3c([nH]c4ccccc34)C2c2ccccc2)cc(OCC)c1OCC (stereo not given)	.	8%[46 µM]	.	.	.
Cc1cccc(NC(=O)CSc2nnc(CNC(=O)c3ccc(S(=O)(=O)N(C)C)cc3)n2-c2ccc(F)cc2)c1	-8%	0%	8%	32%[10 µM]	?
Clc1ccc(-c2nc3ccncc3[nH]2)cc1	?	-9%	0%	-28%[10 µM]	11µM*
COc1ccc2c(c1-c1c3c(cc(Br)c1OC)CCCC3)CCCC2	-10%	.	.	?	1%
COc1ccc(NS(=O)(=O)c2cc(NC(=O)CC3CCCC3)ccc2N2CCOCC2)cc1	.	3%[46 µM]	-29%	-77%	3.2µM*
Cc1cc(C)c2c(N)c(S(=O)(=O)Cc3ccccc3)sc2n1	22µM*	3%	-3%[9.22 µM]	-2%	-14%
SMILES	HPGD inh	Lamin A splicing	HTT aggregate	HTT ATP protect	ALDH1A1 block
Cc1ccc(C(C[N+](=O)[O-])c2c(-c3ccccc3O)[nH][nH]c2=O)cc1 (stereo not given)	-24%	?	?	15%[10 µM]	20µM*
O=C(Nc1ccc2ccccc2c1)c1cnccn1	-9%	5%	-5%	-102%[0.074 µM]	-9%
O=C(c1ccco1)N1CCN(c2nnc(-c3ccccc3)c3ccccc23)CC1	-6%	3%	11%[9.22 µM]	-12%	25µM*
Cc1cc(Nc2nnnn2-c2ccccc2)n(-c2ccc(Cl)cc2)n1	-16%	?	16µM*	9%[10 µM]	-20%
O=C(c1ccc(Cl)cc1)N1CCCOC1	8.9µM*	10%	4%	2%[10 µM]	18%
CC1CCN(C(=O)CCCOc2cc(=O)n(C)c3ccccc23)CC1	7.9µM*	-16%	1%	6%	?
COc1ccc(OC)c(NC(=O)CSc2nnnn2-c2ccccc2F)c1	-7%	?	-10%	-4%	?
Cc1cccc(C)c1N1CCN(c2nc(N(C)C)oc(=O)c2C#N)CC1	?	1%	-7%	5%	0%
CCN=C1SC(CC(=O)NCCc2ccc(OC)c(OC)c2)C(=O)N1CC (stereo not given)	-4%	11%	14%	6%	20µM*
O=C(O/N=C1\C(=O)N(c2ccccc2)c2ccccc21)C1CC1	.	?	-8%	-3%[10 µM]	-4%
O=C(CCCn1c(=S)[nH]c2ccccc2c1=O)N1CCCCC1	10µM*	-5%	14%	1%[10 µM]	?
CN(Cc1ccco1)c1nc(-c2ccccc2Cl)nc2ccccc12	-8%	?	.	4%	-15%
c1ccc(OCc2nn3c(-c4cccnc4)nnc3s2)cc1	?	1%	4%	-20%	-15%
O=C(CC1(O)C(=O)N(CCc2ccccc2)c2ccccc21)c1ccco1 (stereo not given)	-6%	4%	14%	-6%	?
O=C(CN(c1ccccc1F)S(=O)(=O)c1ccccc1)N1CCCCCC1	3%	10%	-37%	8%	28µM*
CCn1c(C)cc(/C=C2/NC(=O)N(c3ccccc3)C2=O)c1C	.	?	?	-34%	13µM*
CC(=O)Nc1cc(CN2CCCCC2)c(O)c2ncccc12	-10%	.	.	-5%[10 µM]	9%[13.5 µM]
O=C(NC(=S)Nc1ccc(F)cc1)c1ccc2c(c1)OCCO2	.	.	-22%	-1%[10 µM]	13µM*
C=CCNc1nc2c(c(=O)n(C)c(=O)n2C)n1CCCCCC	-15%	?	?	-42%[10 µM]	3%
COc1cccc(-c2nc(-c3ccc4c(c3)NC(=O)CO4)cs2)c1	.	.	20%	-37%	20µM*
N=c1ccn(Cc2cccc(Cl)c2)cc1	-6%	?	?	-84%[0.074 µM]	?
